Source: PubChem BioAssay (National Center for Advancing Translational Sciences (NCATS))
Shown are actives, neighbours in structure and some others; about 3.1% of the full set was active somewhere.
p53null 39C tox – qHTS Screen for Compounds that Selectively Target Cancer Cells with p53 Mutations: Cytotoxicity of p53 Null Cells at the Nonpermissive Temperature; AID 904, 2007; Potency, µM (top dose mostly 46.1 µM), for the others: at the top dose activity, negative = cell killing, usual class: cytotoxic; 0.97% of 55,000 active; H1299 p53-null (neo) cells, 39C, ATPlite viability, 24 h;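 further: potency means the concentration at half of the fitted maximal effect; 0% = DMSO only and -100% = full killing by 100 µM tamoxifen; nearly all actives have a fitted effect of over 50% in size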
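H1299 lung cancer cells, p53-null (H1299-neo) or expressing p53 A138V (H1299-p53A138V), were plated overnight at 37C, then exposed to compounds at up to 46 uM for 24 hr at 39C. Viability was read by ATP-based luminescence.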
OvCa metastasis – Primary qHTS assay for Inhibitors of ovarian cancer metastasis using an organotypic tumor microenvironment (TME) model; 0.1% of 46,000 active; SKOV3ip1-GFP adhesion/invasion on 3D omental model, fluorescence; Potency, µM (highest dose often 45.8 µM), inactives show at the highest dose activity change, negative = inhibition, actives largely listed as inhibitors;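 further: potency means the concentration at half of the fitted maximal effect; plate controls were DMSO wells for no effect and tomatine positive control wells for full effect; nearly all actives have a fitted effect of over 65% in size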
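Primary human omental fibroblast/mesothelial 3D culture pre-formed 48 h. SKOV3ip1-GFP cells added with compounds (0.36-46 umol/L), incubated 2 h RT/16 h 37 C, fixed; GFP cells quantified at 488/509 nm.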
S16 F2sN tox – Cell viability qHTS assay in S16 Pmp22-F2sN cells. S16 Pmp22-F2sN Schwann cells viability, CellTiter-Glo, 24 h. Potency, µM (titrated, usually from 57.5 µM), inactives show top-dose activity change, negative = cytotoxicity, hits mostly cytotoxic. 0.48% of 43,000 active; further: potency means the concentration at half of the fitted maximal effect; on the % scale 0 is the no-effect control and ±100 the full control effect; nearly all actives have a fitted effect of over 65% in size
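Used to flag compounds lowering reporter output through toxicity, this quantitative HTS measures ATP-based CellTiter-Glo luminescence in S16 Pmp22-F2sN Schwann cells after 24 h compound exposure at 37C.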
PMP22 txn – Cell-based coincidence reporter assay to measure PMP22 gene transcription in S16 Pmp22-F2sN cells - Primary screen; S16 Pmp22-F2sN Schwann cells (luciferase reporters placed in the Pmp22 gene), FLuc/NLuc coincidence luminescence, 24 h; Potency, µM (doses to about 57.5 µM), for inactives: at the top dose activity change, negative = inhibition, actives largely listed as inhibitors; 2% of 43,000 active; AID 1508649, 2021; active means clear falling dose curves in both reporters; inconclusive means both reporters move, but less clearly or upward; inactive means either reporter flat; the % is the NLuc reporter signal; further: potency means the concentration at half of the fitted maximal effect; on the % scale 0 is the no-effect control and ±100 the full control effect
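Schwann cells carrying the coincidence reporter were exposed to library compounds for 24 h at 37C, then lysed and read for FLuc and, after quenching, NLuc luminescence on a CCD imager.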
p53null 32C tox – qHTS Screen for Compounds that Selectively Target Cancer Cells with p53 Mutations: Cytotoxicity of p53 Null Cells at the Permissive Temperature | Potency, µM (doses to about 46.1 µM), inactives show top-dose activity change, negative = cytotoxicity, usual class: cytotoxic | H1299-neo p53 null cells, ATP luminescence, 24 h, 32C | 0.62% of 55,000 active;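 further: potency means the concentration at half of the fitted maximal effect; 0% = DMSO only and -100% = full killing by 100 µM tamoxifen; nearly all actives have a fitted effect of over 55% in size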
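Cytotoxicity: H1299-neo (no p53), 32C, 24 h treatment. Concentrations up to 46 uM. Readout cellular ATP, luminescence. Normalization to DMSO basal and tamoxifen 100 uM maximal kill.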
mTORC1 inh – Acumen qHTS Assay for Inhibitors of the mTORC1 Signaling Pathway in MEF (Tsc2-/-, p53-/-) Cells: Sytravon. Tsc2-/- p53-/- MEF, phospho-rpS6 immunofluorescence/PI, 24 h. Potency, µM (doses to about 38.3 µM), inactives show top-dose activity change, negative = inhibition, hits mostly inhibitors. 0.78% of 44,000 active. AID 493208, 2011;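 further: potency means the concentration at half of the fitted maximal effect; plate controls were DMSO for no effect and rapamycin for full effect; nearly all actives have a fitted effect of over 50% in size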
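Immunofluorescence of rpS6 phosphorylation in Tsc2-/-, p53-/- MEFs after 24 h compound exposure, normalized to propidium iodide signal. Activity is expressed as % positive cells, thresholded with 7.5 nM rapamycin.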
NLuc sat counter – Biochemical NLuc saturation counterscreen for small molecule modulators of PMP22 gene expression - Nano-Glo assay; shares compounds with PMP22 txn; Secreted NLuc enzyme (filtered S16 cell medium), Nano-Glo luminescence; Potency, µM (series often up to 57.5 µM), without a hit: at the top dose activity change, negative = inhibition, usual class: inhibitors; 4% of 690 active; further: potency means the concentration at half of the fitted maximal effect; on the % scale 0 is the no-effect control and ±100 the full control effect
NLuc Km ctr – Biochemical coelenterazine-based NLuc counterscreen for small molecule modulators of PMP22 gene expression - Km assay; shares compounds with PMP22 txn; secreted NLuc enzyme, coelenterazine luminescence, Km conditions; Potency, µM (highest dose often 57.5 µM), inactives show at the top dose activity change, negative = inhibition, usual class: inhibitors; 5% of 690 active; AID 1508639, 2021; further: potency means the concentration at half of the fitted maximal effect; on the % scale 0 is the no-effect control and ±100 the full control effect
FLuc ctr PMP22 – Biochemical FLuc counterscreen for small molecule modulators of PMP22 gene expression. 690 tested, under 10 active. purified P. pyralis FLuc, luminescence, 10 min. shares compounds with PMP22 txn. Potency, µM (doses to about 57.5 µM), inactives show at the highest dose activity, negative = inhibition, most hits filed as inhibitors; further: % of control where 0% means no effect
Target sequence (P08659 whole entry, looked up): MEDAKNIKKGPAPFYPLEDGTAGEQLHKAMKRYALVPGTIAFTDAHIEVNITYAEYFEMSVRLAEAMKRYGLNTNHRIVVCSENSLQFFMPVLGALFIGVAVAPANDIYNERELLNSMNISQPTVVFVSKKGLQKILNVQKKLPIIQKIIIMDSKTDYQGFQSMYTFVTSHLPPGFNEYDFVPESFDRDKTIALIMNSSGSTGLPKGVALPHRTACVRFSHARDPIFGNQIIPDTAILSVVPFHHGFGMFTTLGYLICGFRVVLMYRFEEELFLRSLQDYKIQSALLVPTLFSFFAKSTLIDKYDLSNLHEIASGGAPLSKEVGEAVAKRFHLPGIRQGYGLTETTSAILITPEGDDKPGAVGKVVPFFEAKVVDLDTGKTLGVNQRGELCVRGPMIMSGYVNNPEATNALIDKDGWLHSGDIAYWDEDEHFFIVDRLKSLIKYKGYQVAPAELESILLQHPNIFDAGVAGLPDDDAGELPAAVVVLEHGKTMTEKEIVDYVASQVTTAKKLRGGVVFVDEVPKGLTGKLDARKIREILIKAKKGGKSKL
S16 F2sN tox cnf – Cell viability qHTS assay in S16 Pmp22-F2sN cells - Confirmatory screen; Potency, µM (top dose mostly 57.5 µM), inactives show at the highest dose activity change, negative = viability loss, hits mostly cytotoxic; 7% of 690 active; shares compounds with PMP22 txn; S16 Schwann cells viability, CellTiter-Glo ATP luminescence, 24 h; further: potency means the concentration at half of the fitted maximal effect; on the % scale 0 is the no-effect control and ±100 the full control effect
PMP22 txn cnf – Cell-based coincidence reporter assay to measure PMP22 gene transcription in S16 Pmp22-F2sN cells - Confirmatory screen | Potency, µM (series often up to 57.5 µM), for inactives: at the top dose activity change, negative = inhibition, hits mostly inhibitors | 22% of 690 active | S16 Schwann cells Pmp22-F2sN, dual luciferase, 24 h | shares compounds with PMP22 txn; active means clear falling dose curves in both reporters; inconclusive means both reporters move, but less clearly or upward; inactive means either reporter flat; the % is the FLuc reporter signal; further: potency means the concentration at half of the fitted maximal effect
* = called active by the depositor; i = inactive; ? = inconclusive; . = no result shown. Unless noted, the call rests on the fitted dose curve; in most records, active means well fitted curve in the direction sought with a large enough effect; inconclusive means small, poorly fitted or top-dose-only effect, or another doubt; inactive means no such curve, though single readings can be large; an effect the other way counts as inactive or inconclusive.

SMILES	p53null 39C tox	OvCa metastasis	S16 F2sN tox	PMP22 txn	p53null 32C tox	mTORC1 inh	NLuc sat counter	NLuc Km ctr	FLuc ctr PMP22	S16 F2sN tox cnf	PMP22 txn cnf
COc1ccc(-n2nc3c(N4CCCC(C(=O)NCc5ccccc5C)C4)nnc(C)c3c2C)cc1 (configuration not stated)	16µM*	?	25µM*	13µM*	?	5.2µM*	-3%	-1%	0%	22µM*	?
CCOc1ccn(-c2ccc(F)cc2)c(=O)c1C(=O)Nc1ccc(Oc2ccnc(N)c2Cl)c(F)c1	.	7%	.	.	.	.	.	.	.	.	.
CCOc1cc(C2c3c(oc4ccccc4c3=O)C(=O)N2Cc2ccccc2Cl)ccc1O (configuration not stated)	-3%	-8%	2%	?	-1%	-6%	.	.	.	.	.
Cc1c(Cl)cccc1NC(=O)Cn1c(=O)n(Cc2ccco2)c(=O)c2sc3ccccc3c21	-16%	i	1%	13µM*	0%	-10%	-3%	9%	3%	-38%	15µM*
COC(=O)COc1ccc(-c2nnc(Nc3ccc(O)cc3)c3ccccc23)cc1	0%	2.5µM*	?	11µM*	20%	?	12µM*	11µM*	-16%	-19%	?
Cc1oc(-c2ccc(Cl)cc2)nc1CSc1nc2ncccc2[nH]1	10%	i	6%	4%	1%	1%	.	.	.	.	.
CN(C)[C@@H](CCOc1cccc2ccccc12)c1ccccc1	.	4%	.	.	.	.	.	.	.	.	.
COc1ccc(-c2nnc(SCC(=O)NCc3ccccc3)nc2-c2ccc(OC)c(OC)c2)cc1OC	1%	-10%	1%	7.3µM*	2%	-12%	?	?	5%	-6%	?
